# Source: publication PMC4552634, “A New Set of Chemical Starting Points with Plasmodium falciparum Transmission-Blocking Potential for Antimalarial Drug Discovery” (PLoS ONE, 2015)
# Out of some 13,000 compounds screened, about 3,200 (25%) showed an effect of 50% or more. Some of the results follow.
# Test system: P. falciparum stage V gametocytes
# Design: BacTiter-Glo ATP luminescence viability of purified stage V gametocytes in 384-well plates, per cent inhibition versus DMSO
# Conditions: 48 h, 5 µM; inhibitor
row,SMILES,% Inhibition [%]
1,O=C(Nc1ccc(C(F)(F)F)cc1)N[C@H]1CCN(CCCCCNC(=O)C2CC2c2ccc(Cl)c(Cl)c2)C1 (stereo partly shown) [TCMDC-136272],93.26
2,O=C(O[C@@H]1CN[C@H](C#Cc2cc3ncnc(Nc4ccc5c(cnn5Cc5cccc(F)c5)c4)c3s2)C1)N1CCCC1 [TCMDC-135355],-4.612
3,CCOc1ccc(NC(C)=O)c(O)c1 [TCMDC-125851],13.93
4,CCCCc1cc(N2CCC(NC(C)=O)C2)nc(Nc2ccc(C)cc2)n1 (stereo not drawn) [TCMDC-134020],11.89
5,COc1ccc(CNCc2ccc(-c3cccc(-c4nc5ccc(F)cc5[nH]4)c3)cc2)cc1 [TCMDC-132721],-29.84
6,COc1ccc2nccc(C(=O)NC3CCC(CCN4CCc5cc(C#N)ccc5C4)CC3)c2c1 (stereo not shown) [TCMDC-139240],4.839
7,CCN(CC)S(=O)(=O)n1ncc2c3c(N)nc(N)nc3ccc21 [TCMDC-137302],-23.31
8,NC(CC1CC(=O)N1CC(=O)O)C(=O)O (stereo not shown) [TCMDC-139050],9.979
9,CCOC(=O)c1cc(Cl)ccc1OCCCON1C(N)=NC(N)=NC1(C)C [TCMDC-131705],-0.9845
10,O=C(Nc1ccccc1-c1nc2ccccc2s1)C(Cl)(Cl)Cl [TCMDC-123676],7.005
11,O=c1[nH]c2c(cc1CNC1CCCCC1)c(-c1cccc(F)c1)nn2-c1ccccc1 [TCMDC-125867],39.49
12,Cc1cc(N[C@@H](Cc2ccccc2)C(=O)NCCc2ccccc2)nc(NCCc2cccs2)n1 [TCMDC-134874],14.35
13,OC1(C(F)(F)F)CC(c2ccccc2)=NN1c1nncc(-c2ccccc2)n1 (stereo not drawn) [TCMDC-123864],70.72
14,CCc1cccc(OCCCON2C(N)=NC(N)=NC2(C)C)c1 [TCMDC-131306],2.586
15,COc1cc(NC(=O)c2cc3c(C)nn(-c4cccc(C(F)(F)F)c4)c3s2)cc(OC)c1OC [TCMDC-123615],-65.38
16,Oc1ccc(Cl)cc1CN1CCCC(COC(c2ccc(F)cc2)c2ccc(F)cc2)C1 (stereo not shown) [TCMDC-136034],8.672
17,COCCSc1nc2scc(C)c2c(=O)n1Cc1cccc(OC)c1 [TCMDC-134420],25.73
18,O=C(NCCc1cccc(F)c1)c1cc(Br)cc(N2CCN(c3ccncc3)CC2)c1 [TCMDC-135145],3.253
19,Cc1c(C2CCN(CCCCNC(=O)c3ccc(-c4ccc(C#N)cc4)cc3)CC2)c2ccccc2n1CCO [TCMDC-138815],-16.09
20,O=C(Nc1ccc(S(=O)(=O)N2CCCCC2)cc1)c1cc(-c2cc(Cl)ccc2O)n[nH]1 [TCMDC-124905],-12.68
21,CN(CCC1CCN(C(=O)/C=C/c2ccc(Cl)c(Cl)c2)CC1)C1CCC(c2c[nH]c3ccccc23)CC1 (stereo not drawn) [TCMDC-140107],60.82
22,O=C(Nc1ccc(SC(F)(F)F)cc1)Nc1ccnc2ccccc12 [TCMDC-139287],73.37
23,O=C(Nc1ccc(CC(=O)N2CCc3cc(Cl)c(N4CCN(C/C=C/c5ccccc5)CC4)cc32)cc1)Nc1cccc([N+](=O)[O-])c1 [TCMDC-139475],6.892
24,CC(c1cccc(S(=O)(=O)NCc2ccc(Cl)cc2Cl)c1)N1CCC(N2CCCCC2)CC1 (stereo not shown) [TCMDC-133564],-22.09
25,CCCCCCCc1c(C)[nH]c2cc(OC)ccc2c1=O [TCMDC-137173],75.71

row,SMILES,% Inhibition [%]
1,CCc1[nH]nc(C(=O)Nc2cccc(N3CCCC3)c2)c1C [TCMDC-124845],-34.24
2,CN(Cc1cnc2nc(N)nc(N)c2n1)c1ccc(C(=O)N[C@@H](CCC(=O)O)C(=O)O)cc1 [TCMDC-125858],-8.966
3,CC(C)(Cc1ccc(Cl)cc1)NCCCCCCNCCc1ccc(O)c(O)c1 [TCMDC-131277],114.6
4,CCCn1c(Sc2ccc(C#N)c([N+](=O)[O-])c2)nnc1-c1ccc(N(C)C)cc1 [TCMDC-135610],57.06
5,COc1ccc(NC(=O)NC2CCN(CCCOc3cc(C)nc4ccccc34)CC2)cc1OC [TCMDC-136281],77.42
6,COc1ccc2c(c1C1CCN(CCCCNC(=O)c3ccc(NC(=O)c4ccc(Cl)cc4)cc3)CC1)CCCC2 [TCMDC-138553],46.07
7,CN1C2CCC1c1cc(NC(=O)c3cc(-c4ccc(Cl)cc4)cs3)ccc12 (stereo not drawn) [TCMDC-134192],-60.68
8,Cc1cc(Nc2ccc(C(C)(C)C)cc2)c2[nH]ncc2n1 [TCMDC-131536],-25.63
9,CC(C)COc1ccc(Cl)cc1Cc1nc(-c2nc3ccc(CN4CCCCC4)cc3[nH]2)co1 [TCMDC-136811],-22.76
10,CC(=O)Oc1ccc(C(=O)Oc2ccccc2C#CC#N)cc1OC(C)=O [TCMDC-138111],22.32
11,COc1ccc(NC(=O)Nc2cc(C)nc3ccccc23)cc1Cl [TCMDC-139820],-57.55
12,CS(=O)(=O)NCCCNCc1cccc(-c2ccc(-c3nc4ccc(C(F)(F)F)cc4[nH]3)cc2)c1 [TCMDC-133079],-16.43
13,O=C(Nc1cc(Cl)ccc1Cl)N[C@H]1CCN(CCCCCNC(=O)C2CC2c2ccc(Cl)c(Cl)c2)C1 (stereo partly drawn) [TCMDC-136265],55.1
14,COC(=O)c1ccc(CC(C)NCC(O)c2cccc(Oc3cccc(C(F)(F)F)c3)c2)cc1 (stereo not drawn) [TCMDC-131489],30.29
15,CC(C)NCc1cccc(-c2cccc(-c3nc4ccc(F)cc4[nH]3)c2)c1 [TCMDC-132747],-26.37
16,CC[C@H](NC(=O)c1ccc(NC(=O)OC(C)(C)C)cc1)C(=O)N[C@@H](CO)C(=O)NCCCCc1ccccc1 [TCMDC-137189],5.299
17,COc1ccc(-c2ccc(NC(=O)c3ccccc3)cc2)cc1CN1CCCN(C)CC1 [TCMDC-132535],93.82
18,Cc1ccccc1CNC(=O)Nc1cccc(-c2csc(N=C(N)N)n2)c1 [TCMDC-139553],79.76
19,CC(=O)c1ccc(NC(=O)Nc2ccc(N(C)c3ccnc(Nc4cccc(CS(C)(=O)=O)c4)n3)cc2)cc1 [TCMDC-138736],-10.01
20,Cc1ccc(NC(=O)c2ccc(N3CCN(c4ccncc4)CC3)cc2)cc1F [TCMDC-135126],6.025
21,COc1cc(-c2cc(-c3ccc(S(C)(=O)=O)cc3)cnc2N)ccc1O [TCMDC-133343],105.4
22,COc1ccc(OC)c(NC(=O)c2c(-c3c(F)cccc3Cl)noc2C)c1 [TCMDC-123664],2.719
23,Cc1ccc2nc3c(cc(C(=O)NCCc4ccccc4)c(=N)n3CCCOC(C)C)c(=O)n2c1 [TCMDC-125408],-18.91
24,COc1ccc2nc(N)nc(C)c2c1 [TCMDC-123907],15.32
